Targets with a hit are over-represented here; the source holds about 7,900 in all. About 0.6% of all pairs of compound and target were hits. Unmarked numbers belong to inactive results.

Sequence of UniProt Q7Z7E8 (Q7Z7E8 whole entry, looked up): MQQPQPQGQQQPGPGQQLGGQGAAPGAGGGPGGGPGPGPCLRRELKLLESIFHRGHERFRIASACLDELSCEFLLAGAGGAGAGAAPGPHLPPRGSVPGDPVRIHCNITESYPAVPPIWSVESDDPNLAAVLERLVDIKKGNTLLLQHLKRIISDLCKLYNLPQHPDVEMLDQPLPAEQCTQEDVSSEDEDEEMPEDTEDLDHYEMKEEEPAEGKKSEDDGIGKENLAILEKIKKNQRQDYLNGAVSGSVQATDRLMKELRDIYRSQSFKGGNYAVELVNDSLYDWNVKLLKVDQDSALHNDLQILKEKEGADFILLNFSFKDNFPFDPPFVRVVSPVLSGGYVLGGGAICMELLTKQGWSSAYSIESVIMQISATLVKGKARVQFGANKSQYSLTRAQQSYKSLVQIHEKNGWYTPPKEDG
Sequence of UniProt Q9Y4E6 (Q9Y4E6 whole entry, looked up): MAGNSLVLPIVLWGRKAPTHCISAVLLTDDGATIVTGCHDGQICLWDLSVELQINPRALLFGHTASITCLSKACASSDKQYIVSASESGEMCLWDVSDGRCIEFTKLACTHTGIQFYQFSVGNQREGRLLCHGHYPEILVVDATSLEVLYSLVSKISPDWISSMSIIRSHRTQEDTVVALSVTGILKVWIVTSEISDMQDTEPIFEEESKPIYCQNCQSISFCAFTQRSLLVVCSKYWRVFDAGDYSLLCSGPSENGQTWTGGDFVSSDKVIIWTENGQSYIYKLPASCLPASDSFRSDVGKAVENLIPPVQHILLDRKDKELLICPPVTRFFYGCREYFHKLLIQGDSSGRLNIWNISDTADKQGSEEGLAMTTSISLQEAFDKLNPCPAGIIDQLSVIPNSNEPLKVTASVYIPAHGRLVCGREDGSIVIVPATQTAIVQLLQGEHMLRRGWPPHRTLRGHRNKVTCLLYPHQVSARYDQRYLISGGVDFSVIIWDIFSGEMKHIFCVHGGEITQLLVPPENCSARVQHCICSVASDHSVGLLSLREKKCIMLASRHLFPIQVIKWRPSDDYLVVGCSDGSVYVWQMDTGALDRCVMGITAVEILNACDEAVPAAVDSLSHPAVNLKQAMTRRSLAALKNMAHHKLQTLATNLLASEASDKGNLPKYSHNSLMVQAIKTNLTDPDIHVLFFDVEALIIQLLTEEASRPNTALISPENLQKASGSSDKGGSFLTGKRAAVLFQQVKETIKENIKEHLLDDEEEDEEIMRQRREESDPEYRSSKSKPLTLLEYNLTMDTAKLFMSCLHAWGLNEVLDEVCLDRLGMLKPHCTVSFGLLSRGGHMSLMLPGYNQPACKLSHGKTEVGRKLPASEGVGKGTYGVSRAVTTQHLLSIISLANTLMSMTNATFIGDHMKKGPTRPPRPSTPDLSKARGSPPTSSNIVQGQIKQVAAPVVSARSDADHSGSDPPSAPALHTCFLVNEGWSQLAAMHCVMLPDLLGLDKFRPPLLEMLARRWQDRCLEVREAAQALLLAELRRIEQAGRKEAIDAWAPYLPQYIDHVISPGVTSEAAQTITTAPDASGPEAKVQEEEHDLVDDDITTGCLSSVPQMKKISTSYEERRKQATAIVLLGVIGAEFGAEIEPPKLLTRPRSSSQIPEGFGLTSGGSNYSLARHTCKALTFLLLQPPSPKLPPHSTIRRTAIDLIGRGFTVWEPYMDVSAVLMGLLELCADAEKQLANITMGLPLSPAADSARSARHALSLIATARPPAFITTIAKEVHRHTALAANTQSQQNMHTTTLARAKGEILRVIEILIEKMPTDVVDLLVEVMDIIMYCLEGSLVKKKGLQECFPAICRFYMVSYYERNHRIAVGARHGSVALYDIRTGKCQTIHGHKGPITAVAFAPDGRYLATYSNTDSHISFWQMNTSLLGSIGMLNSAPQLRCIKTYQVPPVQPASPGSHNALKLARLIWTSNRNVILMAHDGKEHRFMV
Sequence of UniProt Q15629 (Q15629 whole entry, looked up): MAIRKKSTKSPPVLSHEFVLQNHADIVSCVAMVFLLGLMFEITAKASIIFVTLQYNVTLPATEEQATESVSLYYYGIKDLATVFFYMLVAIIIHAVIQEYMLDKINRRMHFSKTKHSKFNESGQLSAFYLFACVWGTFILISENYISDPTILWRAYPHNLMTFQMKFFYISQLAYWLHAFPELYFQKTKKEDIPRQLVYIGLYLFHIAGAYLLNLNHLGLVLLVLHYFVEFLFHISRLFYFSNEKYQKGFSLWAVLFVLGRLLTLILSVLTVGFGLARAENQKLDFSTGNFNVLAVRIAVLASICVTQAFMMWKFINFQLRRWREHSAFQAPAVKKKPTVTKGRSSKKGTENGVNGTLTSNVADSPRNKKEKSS
Sequence of UniProt Q86SZ2 (Q86SZ2 whole entry, looked up): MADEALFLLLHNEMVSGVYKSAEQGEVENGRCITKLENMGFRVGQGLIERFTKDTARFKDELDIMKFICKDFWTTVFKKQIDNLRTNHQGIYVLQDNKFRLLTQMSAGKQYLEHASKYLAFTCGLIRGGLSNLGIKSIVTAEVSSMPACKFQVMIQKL
Sequence of UniProt Q9Y5K5 (Q9Y5K5 whole entry, looked up): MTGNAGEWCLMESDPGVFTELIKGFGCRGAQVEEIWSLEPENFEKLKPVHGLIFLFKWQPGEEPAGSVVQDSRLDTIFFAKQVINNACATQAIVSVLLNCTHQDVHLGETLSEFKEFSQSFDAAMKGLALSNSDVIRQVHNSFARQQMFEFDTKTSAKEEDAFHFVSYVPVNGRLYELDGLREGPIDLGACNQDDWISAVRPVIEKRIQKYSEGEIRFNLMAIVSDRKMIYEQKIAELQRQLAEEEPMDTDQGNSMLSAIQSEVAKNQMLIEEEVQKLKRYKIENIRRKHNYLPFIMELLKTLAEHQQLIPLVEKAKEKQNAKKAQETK
Sequence of UniProt Q9BTX3 (Q9BTX3 whole entry, looked up): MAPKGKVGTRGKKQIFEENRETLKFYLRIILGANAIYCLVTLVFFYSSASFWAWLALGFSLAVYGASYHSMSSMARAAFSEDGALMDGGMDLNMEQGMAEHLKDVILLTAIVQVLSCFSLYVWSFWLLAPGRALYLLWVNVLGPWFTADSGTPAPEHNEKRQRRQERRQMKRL
Sequence of UniProt O00258 (O00258 whole entry, looked up): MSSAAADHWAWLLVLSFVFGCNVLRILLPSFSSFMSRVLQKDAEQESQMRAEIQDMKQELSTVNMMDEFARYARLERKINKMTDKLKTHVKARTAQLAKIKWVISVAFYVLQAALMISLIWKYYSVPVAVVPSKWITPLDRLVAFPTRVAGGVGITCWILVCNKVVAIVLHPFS
Sequence of UniProt Q96JG6 (Q96JG6 whole entry, looked up): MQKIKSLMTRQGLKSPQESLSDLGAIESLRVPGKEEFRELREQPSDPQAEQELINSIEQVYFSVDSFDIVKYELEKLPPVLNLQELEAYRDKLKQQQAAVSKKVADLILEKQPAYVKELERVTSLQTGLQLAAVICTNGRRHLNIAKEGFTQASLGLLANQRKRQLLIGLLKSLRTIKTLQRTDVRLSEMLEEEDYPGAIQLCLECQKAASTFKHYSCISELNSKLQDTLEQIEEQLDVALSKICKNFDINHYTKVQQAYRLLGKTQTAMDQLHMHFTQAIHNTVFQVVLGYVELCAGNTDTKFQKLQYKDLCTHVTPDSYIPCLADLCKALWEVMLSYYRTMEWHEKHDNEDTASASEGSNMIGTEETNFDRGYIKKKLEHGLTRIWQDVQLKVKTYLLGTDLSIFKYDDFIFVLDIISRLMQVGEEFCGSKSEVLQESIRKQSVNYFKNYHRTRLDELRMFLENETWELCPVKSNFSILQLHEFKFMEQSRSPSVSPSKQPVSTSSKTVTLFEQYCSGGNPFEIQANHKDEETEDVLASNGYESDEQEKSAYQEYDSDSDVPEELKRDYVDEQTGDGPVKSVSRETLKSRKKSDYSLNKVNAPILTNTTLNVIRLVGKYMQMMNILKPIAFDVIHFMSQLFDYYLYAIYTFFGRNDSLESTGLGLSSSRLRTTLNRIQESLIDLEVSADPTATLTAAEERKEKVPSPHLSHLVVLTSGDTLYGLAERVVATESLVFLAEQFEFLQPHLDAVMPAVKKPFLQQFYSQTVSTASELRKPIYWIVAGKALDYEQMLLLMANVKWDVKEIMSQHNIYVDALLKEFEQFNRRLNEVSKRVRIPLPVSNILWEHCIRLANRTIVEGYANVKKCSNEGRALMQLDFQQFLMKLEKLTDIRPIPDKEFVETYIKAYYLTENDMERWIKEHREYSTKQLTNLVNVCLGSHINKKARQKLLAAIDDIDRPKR
Sequence of UniProt Q5VIR6 (Q5VIR6 whole entry, looked up): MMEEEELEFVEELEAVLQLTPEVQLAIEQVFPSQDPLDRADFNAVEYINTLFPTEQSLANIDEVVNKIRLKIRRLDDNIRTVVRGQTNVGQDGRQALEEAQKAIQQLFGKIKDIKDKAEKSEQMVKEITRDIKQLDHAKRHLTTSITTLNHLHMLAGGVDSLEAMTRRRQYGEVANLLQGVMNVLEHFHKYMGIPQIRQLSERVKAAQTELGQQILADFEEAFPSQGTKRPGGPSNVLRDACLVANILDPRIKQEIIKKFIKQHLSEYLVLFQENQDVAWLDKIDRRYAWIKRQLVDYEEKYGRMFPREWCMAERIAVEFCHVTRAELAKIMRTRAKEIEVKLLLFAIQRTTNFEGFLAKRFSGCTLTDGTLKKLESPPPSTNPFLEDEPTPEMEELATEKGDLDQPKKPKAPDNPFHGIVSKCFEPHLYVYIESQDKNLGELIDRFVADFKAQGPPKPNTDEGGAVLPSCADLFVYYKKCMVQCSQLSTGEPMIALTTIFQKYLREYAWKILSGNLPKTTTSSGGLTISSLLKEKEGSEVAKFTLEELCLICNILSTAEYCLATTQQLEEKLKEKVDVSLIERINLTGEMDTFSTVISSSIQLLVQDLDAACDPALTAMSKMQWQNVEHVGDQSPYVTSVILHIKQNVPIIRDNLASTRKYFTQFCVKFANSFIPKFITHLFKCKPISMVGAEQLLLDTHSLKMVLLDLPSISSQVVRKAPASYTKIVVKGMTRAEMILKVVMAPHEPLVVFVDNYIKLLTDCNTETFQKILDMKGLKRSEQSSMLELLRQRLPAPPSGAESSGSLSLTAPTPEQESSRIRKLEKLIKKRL

Compound in the assay: C1=CC(=CC=C1C2=NC3=C(N2)C=C(C=C3)C(=O)N)OC4=CC=C(C=C4)Cl
In words: log2 fold change, soluble protein after heating vs DMSO (PISA); higher = thermal stabilisation; K562 cells, 10 uM, 30 min; active = over 0.2 and 3.5 SD of the protein, either way, in both replicates (recomputed). The gist of the method: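 Aliquots of K562 cells (2×10^6 cells/mL) treated with 10 μM compound for 30 min were heated for 3 min over 48°C-58°C. After pooling and extraction in PBS with 0.5% NP-40 at 4°C, soluble protein from a 21,000xg, 90 min spin was quantified by TMTpro 16plex LC-MS/MS with channel sums equalised. Thermal stability is expressed against control samples, from duplicates, as a log2 fold change.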
Consider VPS72 isoform 2 (UniProt Q15906), for which the log2 fold change was -0.108.

Regarding UBE2J1 (UniProt Q9Y385), the log2 fold change is 0.045.

Regarding WDR43 (UniProt Q15061), the log2 fold change is -0.001.

As for UCHL5 isoform 3 (UniProt Q9Y5K5), the log2 fold change was -0.124.

Regarding TMEM161A (UniProt Q9NX61), the log2 fold change is -0.018.

With VPS50 (UniProt Q96JG6), the log2 fold change was -0.017.

Regarding XRCC6 (UniProt P12956), the log2 fold change was 0.011.

Consider WRB (UniProt O00258), for which the log2 fold change was 0.019.

With TMEM214 (UniProt Q6NUQ4), the log2 fold change was 0.001.

In the case of TOM1 isoform 2 (UniProt O60784), the log2 fold change was -0.04.

Regarding UBE3D (UniProt Q7Z6J8), the log2 fold change is 0.022.

For the target TOE1 (UniProt Q96GM8), the log2 fold change was -0.056.

Turning to TRMT2A (UniProt Q8IZ69), the log2 fold change was 0.07.

For the target VAMP7 (UniProt P51809), the log2 fold change was 0.005.

Turning to VTA1 (UniProt Q9NP79), the log2 fold change is 0.018.

Consider VPS41 (UniProt P49754), for which the log2 fold change is -0.018.

In the case of TMEM208 (UniProt Q9BTX3), the log2 fold change was 0.046.

In the case of USP14 (UniProt P54578), the log2 fold change was -0.014.

With TRIM4 (UniProt Q9C037), the log2 fold change was -0.199.

As to TMEM41A (UniProt Q96HV5), the log2 fold change is -0.014.

Turning to TRAM1 (UniProt Q15629), the log2 fold change was -0.088.

For the target USP15 (UniProt Q9Y4E8), the log2 fold change was -0.015.

As to TNNC2 (UniProt P02585), the log2 fold change is 0.018.

In the case of VPS52 (UniProt Q8N1B4), the log2 fold change was 0.067.

Take TRAPPC6B (UniProt Q86SZ2): the log2 fold change is -0.016.

WDR7 (UniProt Q9Y4E6): the log2 fold change was -0.049.

As to TMEM189-UBE2V1 (UniProt I3L0A0), the log2 fold change was 0.019.

As for TTI1 (UniProt O43156), the log2 fold change was -0.045.

As to WASHC2A (UniProt Q641Q2), the log2 fold change was 0.002.

Consider TSG101 (UniProt Q99816), for which the log2 fold change is 0.027.

For the target TRMT10A (UniProt Q8TBZ6), the log2 fold change is 0.031.

With WARS2 (UniProt Q9UGM6), the log2 fold change was -0.094.

In the case of UBE2Q1 (UniProt Q7Z7E8), the log2 fold change was 0.017.

Consider VPS53 isoform 4 (UniProt Q5VIR6), for which the log2 fold change is -0.04.

On to TOM1L1 (UniProt O75674), for which the log2 fold change was 0.044.

Regarding UBC (UniProt P0CG48), the log2 fold change is 0.011.

These data come from the supplement of paper PMC10849652.
